Each structure is given as a SMILES string. Hit rate of the full screen: of about 48,000 compounds, about 13,000 (27%) showed an effect of 50% or more. This is one part of the list.

The test concerns Wolbachia pipientis. The test is described as follows: Anti-Wolbachia Cell-Based Screen. Format: functional. On the set-up: scale not given: in the data most compounds retested in dose-response had high values. The settings on record: 5 µM.
As for `CN(C)c1ncnc2c1CCN(c1cccc(F)c1)CC2`, the “Percent Effect” value came to -12.67%. The result for `CN(C)S(=O)(=O)N1CCN(C(=O)c2ccc3ccn(C)c3c2)CC1` reads 5.412%; that for `CNC(=O)c1cc2c(nc1NCC1CC1)CCNCC2`, 13.18%. The result for `Cc1cc(C2CCCCN2C(=O)CN2CC3(CCNCC3)OC2=O)no1` (configuration not stated) reads -1.974%. The result for `Cc1nn(C)cc1-c1ccnc(N2CCCN(CC(C)C)CC2)n1` reads 87.41%; that for `CC(=O)N1CCC(CN2CCN(Cc3nccn3C)C(C)C2)CC1` (configuration not stated), -3.409%. On to `CN(C)C1(CNC(=O)C/C=C/c2ccc(F)cc2)CCOCC1`, for which the “Percent Effect” value was 1.504%. Take `O=C(COCc1ccccc1)N1CCCC(n2cncn2)C1` (configuration not stated): the “Percent Effect” value stood at 1.365%. Next, `Cc1ccc(CNC(=O)c2c[nH]nc2NC(=O)C2CCC2)cc1`: 4.147%; `CN1CCCc2cc(NC(=O)N3CCOC(C(N)=O)C3)ccc21` (configuration not stated): -7.642%. The result for `Cc1ccsc1CNC1CCCc2c1cnn2C.Cl` (configuration not stated) reads -3.429%. Turning to `CC(=O)NCc1nn(C)c2c1CN(Cc1ccsc1)C2.O=C(O)C(F)(F)F`, the “Percent Effect” value was -1.224%. Next, `CC(=O)N[C@@H]1Cc2ccccc2[C@H]1Nc1ccncn1`: 4.323%; `CC(C)CNC(=O)CSc1nnc(OC(C)C)s1`: 1.156%. `COCCN1CCC(NC(=O)Cn2cc(C)c3ccccc32)CC1`: the “Percent Effect” value was -24.59%.

As for `COC(=O)C(CNC(=O)Nc1nncs1)Cc1cccc(C)c1` (configuration not stated), the “Percent Effect” value was found to be -9.936%.

As for `COCc1noc(-c2ccc(N(C)Cc3nccs3)nc2)n1`, the “Percent Effect” value is 22.14%. Take `CN1Cc2ccccc2CC1C(=O)N1CCN(CCS(C)(=O)=O)CC1` (configuration not stated): the “Percent Effect” value is reported as 0.38%.

With `O=c1cc(N2CCCCC2)cnn1Cc1noc(C2CCCO2)n1` (configuration not stated), the “Percent Effect” value is on record as -0.8561%. The result for `COCCCNC(=O)CN(C)Cc1ccc(F)cc1Cl` reads -11.13%; that for `CS(=O)(=O)N1CC(c2nc[nH]n2)c2cc(C(=O)NC3CCCC3)ccc21` (configuration not stated), 0.6803%. Next, `CC(C)n1cnc2c1C(C(=O)N1CCOCC1)N(CC1CC1)CC2.O=C(O)C(F)(F)F` (configuration not stated): -10.07%; `CC(C)c1nc(C2CCCN2C(=O)CCn2cncn2)no1` (configuration not stated): 104.8%. The result for `COCCN(Cc1ccc(C)cc1)Cc1c[nH]cn1` reads -2.598%; that for `COC(=O)C(NC(=O)C(C)C)c1cc(F)ccc1F` (configuration not stated), -7.207%; that for `c1cc(-c2nnc3sc(CCN4CCCC4)nn23)ccn1`, 107.3%. In the case of `Cc1cc(NC(=O)NCC(O)c2ccc(Cl)cc2Cl)n(C)n1` (configuration not stated), the “Percent Effect” value came out at 1.838%.

`Cn1ccnc1C1CCN(S(=O)(=O)c2ccc3c(c2)OCCO3)CC1`: the “Percent Effect” value was -44.72%.

`Fc1ccc(CN2CCOC[C@H](Oc3cccnc3)C2)cc1`: the “Percent Effect” value is listed as 4.64%. As to `Cc1nc(N2CCC3(CCCNC3=O)C2)nc2c1CCCC2` (configuration not stated), the “Percent Effect” value is given as 1.379%. On to `COc1ccc(OC)c(-n2cnnc2CN)c1`, for which the “Percent Effect” value was -14.69%. The result for `COc1ncnc(N(C)C)c1NC(=O)Cc1c[nH]c2ccc(F)cc12` reads -15.56%; that for `FC(F)(F)c1ccc2nc([C@H]3CCN(C4CCC4)C3)[nH]c2c1`, 0.6058%; that for `COc1cccc(C(C)N2CCN(S(=O)(=O)c3ccccc3)CC2)c1` (configuration not stated), -3.731%. Next, `CC(C)c1n[nH]c(C2CN(Cc3ncc[nH]3)CCO2)n1` (configuration not stated): -3.355%. The result for `COC(=O)c1ccoc1CN(C)CC(=O)NC1CCS(=O)(=O)C1` (configuration not stated) reads 105.9%. On to `Cc1n[nH]c(C)c1S(=O)(=O)N(C)Cc1nn(C)c(Cl)c1Cl`, for which the “Percent Effect” value is 0.7109%. Turning to `CC(=O)N1CCC(NCc2cccnc2N(C)Cc2ccccc2)CC1`, the “Percent Effect” value worked out at -20.17%.

In the case of `CC(C)(NCC(=O)NCC1CC1)c1ccc2c(c1)OCCO2`, the “Percent Effect” value worked out at 87.25%. Next, `CC(=O)N1CCC(c2nccnc2Nc2cnccn2)CC1`: 118.2%; `CCC(C)Oc1cc(C(=O)Nc2nnc(C(C)C)[nH]2)ccn1` (configuration not stated): -13.47%. Next, `Cc1c(C(=O)N2CC(C)(C)C2(C)C)nnn1-c1cccc2cnccc12`: -4.075%; `CCc1nc2n(n1)CC(NCc1cc(OC)c3c(c1)OCCO3)CC2` (configuration not stated): 96.75%. For the compound `CC(C)(C)c1n[nH]c(C2CN(C(=O)CCc3cscn3)CCO2)n1` (configuration not stated), the “Percent Effect” value is listed as -3.136%.

On to `CN1CCCC(N(C)S(=O)(=O)c2cccc3ncccc23)C1` (configuration not stated), for which the “Percent Effect” value is recorded as 142.2%.

Consider `COc1ccccc1OCc1cc(C(=O)N2C[C@@H](C)O[C@@H](C)C2)n[nH]1`, for which the “Percent Effect” value is given as -20.33%. `Cc1ccc(CNc2cnn(CC(F)F)c2)cc1C`: the “Percent Effect” value was -20.79%. Regarding `Cc1nn(C)c(N2CCOCC2)c1CNC1CCN(C(C)(C)C)CC1`, the “Percent Effect” value is given as -15.17%. Next, `CCCc1nnc(N2CCN(c3ccccc3F)CC2)o1`: 104.4%; `Cc1noc(C2CCN(C(=O)c3ccc(NC4CC4)nc3)CC2)n1`: -4.487%; `O=c1cc(CNCc2ccc3c(c2)OCO3)nc2ccccn12`: 121%. `CS(=O)(=O)NC[C@@H]1OC[C@H]2CN(C(=O)c3ccccc3)CC[C@H]21`: the “Percent Effect” value was found to be -5.092%. Turning to `Cc1occc1C(=O)N1C[C@@H]2CCCO[C@@H]2[C@H](NC(=O)CC2CC2)C1`, the “Percent Effect” value is recorded as 111.2%.

With `CC(C)C(C)n1nccc1NC(=O)Cn1cnc2ccccc21` (configuration not stated), the “Percent Effect” value is reported as 92.25%. With `COc1cc(N2CCC3(CC2)CN(C)C(=O)CO3)ncn1`, the “Percent Effect” value amounted to 113.9%. The result for `CS(=O)(=O)c1nccn1Cc1ccc(C(N)=O)cc1` reads -9.833%; that for `Cc1cc(N2CCC3(CCCN(CCO)C3=O)C2)nc2ccccc12` (configuration not stated), 93.99%.

(Values after ChEMBL document CHEMBL3988442, “University of Dundee, Small-Polar-MMV Screening Library” (2021).)
